Reference: PubChem BioAssay (NCI)
This is part of a sample that, as a whole, favours compounds with a hit. Of some 79,000 tested, about 15% had one in any assay. The source made the active and inactive calls. Cut-off read from the data, not from the text of the source: active = growth inhibition above about 70%; inactive = the rest.

Legend:
[1] = NCI Yeast Anticancer Drug Screen. Data for the wt1 strain (AID 149);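 note: 0% = growth of vehicle-treated wt1 cultures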; details: S. cerevisiae wt1 strain (SPY 50644) growth inhibition, active compounds read high
Procedure, shortened: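 Yeast wt1 strain exposed to compounds; growth inhibition measured relative to vehicle-treated controls.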

[2] = NCI Yeast Anticancer Drug Screen. Data for the rad50EPP+ strain (AID 151);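 note: 0% = growth of vehicle-treated control cultures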; details: S. cerevisiae rad50 mutant strain, active compounds read high
Procedure, shortened: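 One strain with a rad50 alteration (rad50EPP+) was compound-treated, its growth then compared to that of vehicle controls.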

[3] = NCI Yeast Anticancer Drug Screen. Data for the mgt1 strain (AID 153); details: S. cerevisiae mgt1 mutant growth inhibition, active compounds read high
Procedure, shortened: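 After exposure of the mgt1 yeast mutant to compound, growth was measured and reported as inhibition compared with vehicle controls.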

[4] = NCI Yeast Anticancer Drug Screen. Data for the rad50 strain (AID 155);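 note: 0% = growth of vehicle-only cultures of the same strain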; details: S. cerevisiae rad50 strain growth inhibition, active compounds read high
Procedure, shortened: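 Yeast carrying a defined DNA repair defect were exposed to test compounds, and growth was compared with vehicle-treated controls to give percent inhibition.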

[5] = NCI Yeast Anticancer Drug Screen. Data for the mec2-1 strain (AID 157); details: S. cerevisiae mec2-1 strain, active compounds read high
Procedure, shortened: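 Test agents were screened against the mec2-1 yeast strain, with defined DNA repair or cell cycle alteration. Growth was scored as inhibition against vehicle-only controls.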

[6] = NCI Yeast Anticancer Drug Screen. Data for the rad14 strain (AID 159);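 note: 0% = growth of vehicle-treated control cultures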; details: S. cerevisiae rad14 strain growth inhibition, active compounds read high
Procedure, shortened: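 Yeast cells carrying a defined DNA-repair defect were exposed to compounds, and growth inhibition was calculated relative to vehicle-treated control cultures.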

[7] = NCI Yeast Anticancer Drug Screen. Data for the sgs1 mgt1 strain (AID 161);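 note: 0% = growth of cultures given vehicle only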; details: S. cerevisiae sgs1 mgt1 strain, active compounds read high
Procedure, shortened: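 Genetically altered yeast, compound exposure, growth inhibition relative to vehicle.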

[8] = NCI Yeast Anticancer Drug Screen. Data for the CLN2oe strain (AID 163);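 note: 0% = growth of vehicle-only control cultures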; details: S. cerevisiae CLN2oe strain, active compounds read high
Procedure, shortened: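 Here, growth inhibition in a cell-cycle-altered yeast strain after compound exposure was quantified against vehicle control growth.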

[9] = NCI Yeast Anticancer Drug Screen. Data for the cln2 rad14 strain (AID 165);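 note: 0% = growth equal to vehicle treated cultures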; details: S. cerevisiae cln2 rad14 strain, active compounds read high
Procedure, shortened: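 Growth of compound-exposed yeast (cln2 rad14 genotype) measured and expressed as inhibition relative to vehicle.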

[10] = NCI Yeast Anticancer Drug Screen. Data for the bub3 strain (AID 167); details: S. cerevisiae bub3 mutant strain, active compounds read high
Procedure, shortened: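 Compounds were applied to a genetically altered yeast strain carrying a cell-cycle control defect. Growth inhibition was scored against vehicle-treated controls.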

[11] = NCI Yeast Anticancer Drug Screen. Data for the wt2 strain (AID 169);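 note: 0% = growth of vehicle-treated yeast cultures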; details: S. cerevisiae wt2 strain growth inhibition, active compounds read high
Procedure, shortened: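 Genetically defined yeast strains from a DNA-repair/cell-cycle panel were used. Compound-exposed yeast growth was measured, and the inhibition was calculated relative to vehicle treatment.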

[12] = NCI Yeast Anticancer Drug Screen. Data for the mlh1 strain (AID 171);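 note: 0% = growth of vehicle-treated control cultures of the same strain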; details: S. cerevisiae mlh1 strain growth inhibition, active compounds read high
Procedure, shortened: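 Here the genetically defined yeast mutant is grown with each compound, and the extent to which its growth falls below that of vehicle-exposed cells is reported.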

[13] = NCI Yeast Anticancer Drug Screen. Data for the sgs1 strain (AID 173);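 note: 0% = growth of vehicle-only control cultures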; details: S. cerevisiae sgs1 mutant, active compounds read high
Procedure, shortened: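 Relative growth inhibition, referenced to vehicle, was determined in a yeast strain with a defined alteration affecting DNA damage repair or cell cycle control after compound exposure.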

[14] = NCI Yeast Anticancer Drug Screen. Data for the mlh1 rad18 strain (AID 175); details: S. cerevisiae mlh1 rad18 strain growth inhibition, active compounds read high
Procedure, shortened: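 In this whole-cell yeast screen, a strain with altered DNA damage repair is challenged with compound, and its growth is measured against matched vehicle-treated controls.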

[15] = NCI Yeast Anticancer Drug Screen. Data for the rad18 strain (AID 177); details: S. cerevisiae rad18 mutant growth inhibition, active compounds read high
Procedure, shortened: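 Screen uses a yeast strain with a defined lesion in DNA damage repair; compound effect is read as loss of growth compared to untreated vehicle cultures.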

[16] = at 5.0 µM (retest, dose inferred, filed as 0.5)
[17] = at 50.0 µM (retest, dose inferred, filed as 5.0)

Measured: growth inhibition

CC(/C=C/c1ccccc1)=N\NC(N)=S
inactive: [1]; at 1.2 µM -8% | [1]; at 3.7 µM -5% | [1]; at 11.0 µM 6% | [1]; at 33.0 µM 17% | [1]; at 100.0 µM 35% | [2]; at 1.2 µM -5% | [2]; at 3.7 µM 6% | [2]; at 11.0 µM 0% | [2]; at 33.0 µM -3% | [2]; at 100.0 µM 48% | [3]; at 1.2 µM 9% | [3]; at 3.7 µM 13% | [3]; at 11.0 µM 10% | [3]; at 33.0 µM 29% | [3]; at 100.0 µM 52% | [4]; at 1.2 µM 14% | [4]; at 3.7 µM 10% | [4]; [16] 24% | [4]; at 11.0 µM 7% | [4]; [17] 60% | [4]; at 50.0 µM 33.7% | [5]; at 1.2 µM -2% | [5]; at 3.7 µM 5% | [5]; [16] 15% | [5]; at 11.0 µM -6% | [5]; at 33.0 µM 4% | [5]; [17] 35% | [5]; at 50.0 µM 62.5% | [5]; at 100.0 µM 59% | [6]; at 1.2 µM -8% | [6]; at 3.7 µM 2% | [6]; at 11.0 µM -17% | [6]; at 33.0 µM -15% | [6]; at 100.0 µM 45% | [7]; [16] 58% | [8]; at 1.2 µM 7% | [8]; at 3.7 µM 20% | [8]; at 11.0 µM 16% | [8]; at 33.0 µM 25% | [8]; at 100.0 µM 46% | [9]; [16] -5% | [9]; [17] 15% | [10]; at 1.2 µM 9% | [10]; at 3.7 µM -8% | [10]; [16] 18% | [10]; at 11.0 µM -2% | [10]; at 33.0 µM -8% | [10]; [17] 44% | [10]; at 100.0 µM 13% | [11]; at 1.2 µM -46% | [11]; at 3.7 µM -38% | [11]; at 11.0 µM -43% | [11]; at 33.0 µM -9% | [11]; at 100.0 µM 65% | [12]; at 1.2 µM 5% | [12]; at 3.7 µM 19% | [12]; at 11.0 µM 20% | [12]; at 33.0 µM 37% | [12]; at 100.0 µM 58% | [13]; at 1.2 µM -3% | [13]; at 3.7 µM 9% | [13]; at 11.0 µM 13% | [13]; at 33.0 µM 30% | [13]; at 100.0 µM 68% | [14]; [16] 49% | [14]; at 50.0 µM 58.8% | [15]; at 1.2 µM 9% | [15]; at 3.7 µM 11% | [15]; at 11.0 µM 33% | [15]; at 33.0 µM 67%
active: [4]; at 33.0 µM 93% | [4]; at 100.0 µM 97% | [7]; [17] 87% | [7]; at 50.0 µM 86.1% | [9]; at 50.0 µM 83% | [10]; at 50.0 µM 83.5% | [14]; [17] 77% | [15]; at 100.0 µM 94%

COC(=O)C1=C(C(=O)OC)C(C(=O)OC)C(C(=O)OC)C(C(=O)OC)(C(=O)OC)C(C(=O)OC)=C1C(=O)OC (stereo unspecified)
inactive: [1]; at 1.2 µM -11% | [1]; at 3.7 µM -13% | [1]; at 11.0 µM -25% | [1]; at 33.0 µM 1% | [1]; at 100.0 µM 39% | [2]; at 1.2 µM -4% | [2]; at 3.7 µM -4% | [2]; at 11.0 µM -4% | [2]; at 33.0 µM 1% | [2]; at 100.0 µM 27% | [3]; at 1.2 µM -18% | [3]; at 3.7 µM -19% | [3]; at 11.0 µM -17% | [3]; at 33.0 µM 13% | [3]; at 100.0 µM 62% | [4]; at 1.2 µM -10% | [4]; at 3.7 µM -14% | [4]; [16] 25% | [4]; at 11.0 µM 7% | [4]; at 33.0 µM 25% | [4]; at 100.0 µM 62% | [5]; at 1.2 µM -13% | [5]; at 3.7 µM -14% | [5]; [16] 20% | [5]; at 11.0 µM 1% | [5]; at 33.0 µM 16% | [5]; at 50.0 µM 60.5% | [5]; at 100.0 µM 55% | [6]; at 1.2 µM -16% | [6]; at 3.7 µM -20% | [6]; at 11.0 µM -11% | [6]; at 33.0 µM 14% | [8]; at 1.2 µM -11% | [8]; at 3.7 µM -21% | [8]; at 11.0 µM -26% | [8]; at 33.0 µM -7% | [8]; at 100.0 µM -1% | [9]; at 50.0 µM 33% | [10]; at 1.2 µM -13% | [10]; at 3.7 µM -13% | [10]; at 11.0 µM -22% | [10]; at 33.0 µM 18% | [10]; at 50.0 µM 54.5% | [10]; at 100.0 µM 35% | [11]; at 1.2 µM -22% | [11]; at 3.7 µM -18% | [11]; at 11.0 µM -17% | [11]; at 33.0 µM 1% | [11]; at 100.0 µM 58% | [12]; at 1.2 µM -16% | [12]; at 3.7 µM -23% | [12]; at 11.0 µM -18% | [12]; at 33.0 µM -1% | [12]; at 100.0 µM 39% | [13]; at 1.2 µM -18% | [13]; at 3.7 µM -11% | [13]; at 11.0 µM -7% | [13]; at 33.0 µM 18% | [13]; at 100.0 µM 60% | [14]; [16] 26% | [14]; at 50.0 µM 67.4%
active: [4]; [17] 93% | [4]; at 50.0 µM 77.9% | [5]; [17] 94% | [6]; at 100.0 µM 73% | [7]; [16] 96% | [7]; [17] 99% | [7]; at 50.0 µM 80.1% | [9]; [16] 88% | [9]; [17] 97% | [10]; [16] 95% | [10]; [17] 99% | [14]; [17] 87%
